From the OligoGym collection

molecular target: MRPL30; assay: pooled miR-30 sensor sort-seq; sequence = guide strand; conditions: shRNA
Further: reference of the scale not given here.

Sequence | sensor-assay potency score (higher = more potent)
TTAAATAAAAACAATTTGCATT | -0.896
TATTCTTGTGAACTTGAGGGGT | 0.0626
TTTGTCACAGTCTGTAGTCTGC | -0.242
TTCAATTTTGCATTCACTGAAG | -0.704
TTTGTGACGAATCCAATCTGTA | -0.546
TTTTTCTAATCCAAGCATCTTT | -0.539
TATTCTGGTAACAATATGCAGT | -0.632
TAGACATGTTCTCCTCTGCTGG | -0.684
TCACAGTCTGTAGTCTGCCTGG | -0.534
ATTCTTGTGAACTTGAGGGGTA | -0.0278

molecular target: MRPS18C; assay: as above; conditions: shRNA

Sequence | sensor-assay potency score (higher = more potent)
TGCTTTTGTGATTTCTTTCTGT | 0.125
TTTCTTTCTGTTTCTTCCCACA | -1.1
ATTTCTTTCTGTTTCTTCCCAC | 0.584
TTGAGCTCTCTTAATTGCTTTT | -1.05
TACCTGTTGTGAACAACCTCTT | 0.47
TTTGAGCTCTCTTAATTGCTTT | -0.321
TTTCTTCCCACAAAGACCTGTA | 0.204
TGTGATTTCTTTCTGTTTCTTC | 0.701
TTGTGAACAACCTCTTCTCCAA | -0.0976
TACCAAGTGTGTCAACTTCTTC | -0.886
ATACCTGTTGTGAACAACCTCT | -0.0858
TAGGGTCCTTGAGATATGCAGG | -0.899
